Data on 12 molecules can be found in PubChem BioAssay (NCATS).

Results filed as inconclusive are left out. Calls of active or inactive are those of the source. Calls come from the whole dose curve; as a rule, active = well fitted inhibition curve with a large enough effect; inconclusive = small, poorly fitted or top-dose-only effect; inactive = no such curve, though single readings can be large or run the other way.
Potency is the fitted concentration of half-maximal effect.

The nature of this assay: P-glycoprotein substrates identified in KB-3-1 adenocarcinoma cell line, qHTS therapeutic library screen (AID 1346986). Note: nearly all actives have a fitted effect of over 60% in size.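 Note: potency is for cytotoxicity meaning loss of cell viability.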 As to conditions: KB-3-1 parental cells viability, CellTiter-Glo, 72 h; series mostly up to 44.5 µM; activity change, negative = cytotoxicity: at the top concentration. In short, it runs like this:
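Counter-screen: cherry-picked hits retested in the KB pair and in HEK-293 pcDNA/MDR-19 cells ± tariquidar. Primary screen used 72 h CellTiter-Glo viability in KB-3-1 and KB-8-5-11.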
With `CC(=O)N[C@H]1[C@H](O[C@H]2CC[C@@]3(C)C(CC[C@]4(C)C3CC=C3[C@@H]5CC(C)(C)CC[C@]5(C(=O)OC5OCC(O)C(O)C5O)CC[C@]34C)C2(C)C)O[C@H](COC2OC(C)C(O)C(OC3OC(C)C(O)C(O)C3O)C2O)[C@@H](O)[C@@H]1O` (some centres not stated), the outcome was “inactive [at 9.29 µM]”. The same measure, in the same setting: the result for `CC1(C=O)CC[C@]2(C(=O)O[C@@H]3O[C@H](CO)[C@@H](O)[C@H](O)[C@H]3O)CC[C@]3(C)C(=CCC4[C@@]5(C)C[C@H](O)[C@H](O[C@@H]6OC[C@@H](O)[C@H](O)[C@H]6O)[C@@](C)(CO)C5CC[C@]43C)C2C1` (some centres not stated) reads “inactive [at 9.29 µM]”; that for `CC1=C(C)C(=O)OC(C(C)C2CCC3C4C5OC5C5(O)CC(OC6OC(CO)C(OC7OC(C)C(O)C(O)C7O)C(O)C6O)CC(O)C5(C)C4CCC23C)C1` (configuration not stated), “inactive [at 17.4 µM]”. Regarding `C=C1C[C@]23C[C@H]1CC[C@H]2C1=C[C@H]2OC(=O)[C@@](C)([C@H]1[C@@H]3C(=O)O)[C@H]2O`, the result was inactive. For `N#Cc1c(Oc2ccc(F)c(NC(=O)Cc3cccc(C(F)(F)F)c3)c2)ccc2nc(NC(=O)C3CC3)sc12`, the Potency is 6.51 µM (active). As to `COc1cc(N2CCOCC2)ccc1Nc1ncc(Cl)c(Nc2ccccc2NS(C)(=O)=O)n1`, the Potency was 2.06 µM (active). As to `O=C(c1ccc2nccnc2c1)N1CCCCC1`, the outcome was inactive. Still for that read-out and setting: the result for `O=C(NOCC(O)CO)c1ccc(F)c(F)c1Nc1ccc(I)cc1F` (configuration not stated) reads “inactive”; that for `OC1CCC(Nc2ncc3nc(Nc4c(F)cc(F)cc4F)n([C@H]4CCOC4)c3n2)CC1` (some centres not stated), “inactive”. In the case of `COc1c2c(c(C)c3c1C(=O)OC3)O[C@@]1(C)CC(O)C(C(C)(C)O)[C@](C)(CCC(=O)O)[C@H]1C2` (some centres not stated), the “outcome” value was “inactive [at 17.4 µM]”. Same read-out and setting: the result for `C[C@H](NC(c1cccc2[nH]c(=O)c(=O)[nH]c12)P(=O)(O)O)c1ccc(Br)cc1` (some centres not stated) reads “inactive”; that for `CC1OC(OC2C(C)OC(OC3C(OC(=O)C45CCC(C)(C)CC4C4=CCC6C7(C)CCC(OC8OC(C(=O)O)C(O)C(O)C8OC8OC(CO)C(O)C(OC9OC(C)C(O)C(O)C9O)C8O)C(C)(CO)C7CCC6(C)C4(C)CC5)OC(CO)C(O)C3O)C(O)C2O)C(O)C(O)C1O` (configuration not stated), “inactive [at 9.29 µM]”.
